This note sets out measurements from the antibiotic and cytotoxicity screens of Wong et al. (2023).

The whole screen tested about 39,000 compounds, of which about 3,300 (8.5%) were called active. Shown is part of a subset that was picked to be rich in actives.

The test system of the assay is HepG2. The assay is described as follows: cytotoxicity call (relative viability < 0.9). The note with it: 10 µM.
`C[C@@H]1CN([C@@H](C)CO)C(=O)c2cccc(NS(=O)(=O)c3ccc(F)cc3)c2O[C@H]1CN(C)Cc1ccc(Cl)c(Cl)c1`: the cytotoxicity call is “inactive”.
Next, `C[C@H](CO)N1C[C@H](C)[C@H](CN(C)S(=O)(=O)c2cccs2)Oc2ncc(C#Cc3cccc(F)c3)cc2C1=O`: “inactive”; `COc1ccc(NC(=O)Nc2ccc3c(c2)C(=O)N([C@H](C)CO)C[C@H](C)[C@@H](CN(C)Cc2ccccc2)OCCCC[C@@H](C)O3)cc1`: “inactive”.
For `CCCC1CCC(c2ccc(OC(=O)c3ccco3)cc2)CC1` (stereo not given) the value was “inactive”.
For `C[C@@H]1CN([C@H](C)CO)C(=O)c2cc(NC(=O)Cc3ccccc3)ccc2O[C@@H](C)CCCCO[C@@H]1CN(C)S(=O)(=O)c1ccc(Cl)cc1` the value was “inactive”; for `O=C1CC[C@@H](C(=O)N2CSC[C@H]2C(=O)O)N1`, “inactive”.
For the molecule `Cc1ccc([C@@H](N)c2ccncc2)cc1`, the cytotoxicity call was “inactive”.
On to `C[C@H]1CN([C@@H](C)CO)S(=O)(=O)c2ccc(C3=CCCCC3)cc2O[C@@H]1CN(C)C(=O)C1CCOCC1`, for which the cytotoxicity call is “inactive”.
Next, `COc1ccc(S(=O)(=O)N(C)C[C@@H]2Oc3ccc(NS(=O)(=O)c4ccc(F)cc4)cc3C(=O)N([C@@H](C)CO)C[C@H]2C)cc1`: “inactive”.
As for `C[C@@H]1CCCCO[C@@H](CN(C)S(=O)(=O)c2ccc(Cl)cc2)[C@@H](C)CN([C@@H](C)CO)C(=O)c2cc(NC(=O)c3ccccc3)ccc2O1`, the cytotoxicity call was “inactive”.
Take `CC(C)NC(=O)Nc1ccc2c(c1)C(=O)N([C@H](C)CO)C[C@@H](C)[C@H](CN(C)C(=O)Nc1ccc(C(F)(F)F)cc1)OCCCC[C@@H](C)O2`: the cytotoxicity call was “inactive”.
For `C[C@@H]1CN([C@H](C)CO)C(=O)c2cccc(NC(=O)c3ccncc3)c2O[C@H]1CN(C)Cc1ccncc1` the value was “inactive”.
On to `Cc1noc(C)c1NC(=O)N(C)C[C@H]1Oc2ccc(NC(=O)c3ccncc3)cc2C(=O)N([C@H](C)CO)C[C@@H]1C`, for which the cytotoxicity call is “active”.
For `CCS(=O)(=O)N[C@@H]1C=C[C@H](CC(=O)NCc2ccccn2)O[C@@H]1CO`, the cytotoxicity call was “inactive”.
Take `COc1ccc(CN(C)C[C@@H]2OCCCC[C@@H](C)Oc3ccc(NC(=O)Nc4ccc(F)cc4)cc3C(=O)N([C@H](C)CO)C[C@@H]2C)cc1`: the cytotoxicity call was “inactive”.
For `CCN1CCCC1CNC(=O)c1cc(S(=O)(=O)CC)c(N)cc1OC` (stereo not given) the value was “active”; for `C[C@@H]1CN([C@@H](C)CO)S(=O)(=O)c2ccc(C#Cc3ccc(F)cc3)cc2O[C@H]1CN(C)S(=O)(=O)c1ccc(F)cc1`, “inactive”; for `C[C@H]1CCCCO[C@@H](CN(C)S(=O)(=O)c2cccs2)[C@@H](C)CN([C@@H](C)CO)C(=O)c2cc(NS(=O)(=O)c3ccc(Cl)cc3)ccc2O1`, “inactive”.
For `COc1ccc(S(=O)(=O)N(C)C[C@@H]2OCCCC[C@H](C)Oc3ccc(NS(=O)(=O)c4ccc(Cl)cc4)cc3C(=O)N([C@H](C)CO)C[C@H]2C)cc1`, the cytotoxicity call was “active”.
For `CO[C@@H](CN(C)S(=O)(=O)c1cccc(Cl)c1)[C@H](C)CN([C@@H](C)CO)S(=O)(=O)c1ccc(Cl)cc1` the value was “inactive”; for `C[C@@H]1CN([C@H](C)CO)C(=O)c2cc(NC(=O)Nc3ccc(C(F)(F)F)cc3)ccc2O[C@H]1CN(C)Cc1ccncc1`, “inactive”.
As to `C[C@H](CO)N1C[C@H](C)[C@@H](CN(C)Cc2ccc(Oc3ccccc3)cc2)Oc2ccc(NC(=O)Nc3ccc(F)cc3)cc2C1=O`, the cytotoxicity call is “inactive”.
Next, `CNC[C@@H]1OCCCC[C@H](C)Oc2ccc(NC(=O)c3ccncc3)cc2C(=O)N([C@@H](C)CO)C[C@@H]1C`: “inactive”; `COc1ccc(S(=O)(=O)N(C)C[C@H]2Oc3ccc(NC(=O)C4CC4)cc3CC(=O)N([C@@H](C)CO)C[C@@H]2C)cc1`: “inactive”; `C[C@H]1CN([C@@H](C)CO)C(=O)c2cc(NC(=O)Nc3ccc(F)cc3)ccc2O[C@H]1CN(C)CC1CCCCC1`: “inactive”.
For `C[C@H]1CCCCO[C@H](CN(C)C(=O)C2CCCCC2)[C@@H](C)CN([C@@H](C)CO)C(=O)c2cc(NC(=O)Nc3ccccc3)ccc2O1` the value was “inactive”.
For `O=C(CCCCCCC(=O)Nc1ccc([C@@H]2O[C@H](CSc3ccncc3)C[C@H](c3ccccc3)O2)cc1)NO` the value was “inactive”; for `CCCCNc1ccc(C(=O)OCCN(C)C)cc1.Cl`, “active”.
Turning to `C[C@H]1O[C@@H](O[C@H]2[C@@H](O)C[C@H](O[C@H]3[C@@H](O)C[C@H](O[C@H]4CC[C@@]5(C)[C@H](CC[C@@H]6[C@@H]5CC[C@]5(C)[C@@H](C7=CC(=O)OC7)CC[C@]65O)C4)O[C@@H]3C)O[C@@H]2C)C[C@H](O)[C@@H]1O`, the cytotoxicity call is “active”.
For `O=C1OCC=C[C@H]2O[C@@]34C=CCN(CCN5CCOCC5)C(=O)[C@H]3N(CCCCCCO)C(=O)[C@@H]4[C@@H]12` the value was “inactive”; for `CCCCC[C@H]1C[C@H](O[C@H]2O[C@@H](CO)[C@@H](O)[C@@H](O)[C@@H]2O)CC(=O)O1`, “inactive”; for `COCC(=O)N1C[C@H](C)[C@@H](OC)CN(C)C(=O)c2cc(NC(=O)c3cc(C)on3)ccc2OC[C@H]1C`, “inactive”.
For `CC(=O)c1ccc(F)c(Cl)c1` the value was “inactive”.
Next, `C[C@@H]1CN([C@@H](C)CO)S(=O)(=O)c2ccc(-c3cncnc3)cc2O[C@@H]1CN(C)C(=O)NC1CCCC1`: “inactive”; `COc1ccc(S(=O)(=O)N(C)C[C@@H]2Oc3ccc(NC(=O)Nc4cccc5ccccc45)cc3C(=O)N([C@@H](C)CO)C[C@H]2C)cc1`: “inactive”.
For the molecule `C[C@H]1CN([C@@H](C)CO)C(=O)Cc2cc(NC(=O)Nc3ccc(F)cc3)ccc2O[C@H]1CN(C)Cc1ccc(C(=O)Nc2ccccc2N)cc1`, the cytotoxicity call is “active”.
Next, `CO[C@@H]1[C@H](O[P@@](=O)(OC[C@H]2O[C@@H](n3cnc4c(N)ncnc43)C[C@@H]2O)SCOC(=O)OC(C)C)[C@@H](CO)O[C@H]1n1ccc(=O)[nH]c1=O`: “inactive”.
Next, `C[C@@H]1CN([C@@H](C)CO)C(=O)c2cc(/C=C/c3ccccc3)cnc2O[C@H]1CN(C)C(=O)Nc1ccc(C(F)(F)F)cc1`: “inactive”; `C[C@@H]1CCCCO[C@@H](CN(C)C(=O)C2CCCCC2)[C@H](C)CN([C@@H](C)CO)C(=O)c2cc(NS(=O)(=O)c3ccc(Cl)cc3)ccc2O1`: “inactive”.
For `C[C@H](CO)N1C[C@H](C)[C@@H](CN(C)S(C)(=O)=O)Oc2ccc(NC(=O)Cn3cnnn3)cc2C1=O`, the cytotoxicity call was “inactive”.
As for `O=C(O)CCCN1C(=O)c2cccc3cccc(c23)C1=O`, the cytotoxicity call was “inactive”.
`C[C@@H]1CCCCO[C@H](CN(C)Cc2ccncc2)[C@H](C)CN([C@@H](C)CO)C(=O)c2cc(NC(=O)Cc3ccccc3)ccc2O1`: the cytotoxicity call was “inactive”.
Take `COc1ccc2c3c(n(c2c1)C)[C@H](CO)N(Cc1ccccc1)C[C@]13CCN(CC1)C(=O)Nc1cccc(c1)F`: the cytotoxicity call is “inactive”.
As for `O=C(O)CN1CCCCCC1=O`, the cytotoxicity call was “inactive”.
Next, `N[C@@H](Cc1ccc(F)cc1)C(=O)O`: “inactive”; `CCCCc1oc2ccc(NS(C)(=O)=O)cc2c1C(=O)c1ccc(OCCCN(CCCC)CCCC)cc1`: “active”.
Next, `Cc1ccc(=O)n(CC(=O)O)n1`: “inactive”.
Turning to `Cc1noc(C)c1S(=O)(=O)Nc1ccc2c(c1)C(=O)N([C@H](C)CO)C[C@H](C)[C@@H](CN(C)C(=O)Nc1ccccc1)O2`, the cytotoxicity call was “inactive”.
For `C[C@H](CO)N1C[C@H](C)[C@@H](CN(C)CC2CCCCC2)OCCCC[C@H](C)Oc2ccc(NC(=O)Cc3ccccc3)cc2C1=O` the value was “inactive”; for `C[C@H](CO)N1C[C@H](C)[C@H](CN(C)S(=O)(=O)c2cccs2)Oc2ncc(-c3ccc(F)cc3)cc2C1=O`, “inactive”.
Next, `NC(=O)c1ccc([N+](=O)[O-])cc1Cl`: “inactive”.
`C[C@@H]1CCCCO[C@@H](CN(C)Cc2ccccc2)[C@H](C)CN([C@@H](C)CO)C(=O)c2cc(NS(=O)(=O)c3ccc(F)cc3)ccc2O1`: the cytotoxicity call is “inactive”.
For `O=c1c(O)c(-c2ccccc2)oc2cc(O)ccc12`, the cytotoxicity call is “inactive”.
Next, `C[C@@H]1CN([C@H](C)CO)C(=O)c2cc(NC(=O)Cc3ccccc3)ccc2O[C@H]1CN(C)Cc1ccc(-c2ccccc2)cc1`: “active”.
Next, `C[C@@H]1CCCCO[C@@H](CN(C)Cc2ccc(C(=O)O)cc2)[C@H](C)CN([C@@H](C)CO)C(=O)c2cc(NC(=O)c3ccccc3)ccc2O1`: “inactive”; `Fc1ccc(C2=NNC3=NCCN3C2)cc1F`: “inactive”; `c1cnc2c(SCc3nc4ccccc4s3)cccc2c1`: “active”.
`CN(C)CC/C=C1/c2ccccc2Sc2ccc(Cl)cc21`: the cytotoxicity call was “active”.
On to `Cc1noc(C)c1S(=O)(=O)Nc1ccc2c(c1)C(=O)N([C@H](C)CO)C[C@H](C)[C@H](CN(C)S(C)(=O)=O)OCCCC[C@@H](C)O2`, for which the cytotoxicity call was “inactive”.
For `C[C@@H]1CN([C@H](C)CO)C(=O)c2cc(NC(=O)c3ccccc3)ccc2O[C@@H](C)CCCCO[C@H]1CN(C)S(=O)(=O)c1cccs1` the value was “active”.
